Laboratory results from PubChem BioAssay (NCI).
The panel holds about 79,000 compounds, 15% with a hit somewhere; the sample as a whole holds those more often. Unmarked numbers belong to inactive results. Activity calls are given as the source filed them. Rule as the data show it: active = growth inhibition above about 70%; inactive = the rest. Where a SMILES comes first, the peptide text is derived from it. The star is where a group is joined. Myristoyl = CCCCCCCCCCCCCC(=O)*

Assay: NCI Yeast Anticancer Drug Screen. Data for the bub3 strain (AID 167)
Settings: S. cerevisiae bub3 mutant strain, at 50.0 µM, active compounds read high
Summary of the method: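 Inhibition values come from growth of compound-treated mutant yeast normalised to vehicle-treated controls.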

Row | Structure (SMILES) | growth inhibition
1 | NS(=O)(=O)c1ccc(NC2=CC(=O)C(=O)c3ccccc32)cc1 | -7.55%
2 | O=[N+]([O-])c1ccccc1C=NC12CC3CC(CC(C3)C1)C2 | -15.3%
3 | c1ccc(SCCP(CCP(c2ccccc2)c2ccccc2)c2ccccc2)cc1 (stereo not given) | 37.8%
4 | CC(=O)CC(=O)NCCCN1CCCCCC1 | -11.2%
5 | CCCCCCCC(=O)OCC1OC(n2cc(F)c(=O)[nH]c2=O)C(NC(=O)OCc2ccccc2)C(O)C1O (stereo not given) | -12.4%
6 | NNC(=O)CSc1ncnc2nc[nH]c12 | 9.65%
7 | Cc1ccc(-c2nc(-c3nccc4ccccc34)oc2-c2ccccc2)cc1 | -29.7%
8 | CCc1nnc(CC)n1N | 16.4%
9 | O=C1CCCC2=C1CC1=C(CCCC1=O)N2c1ccc([N+](=O)[O-])cc1 | 0.45%
10 | CC(=O)Nc1ccc(/C=N\NC(=S)Nc2ccc(F)cc2)cc1 | 4.65%
11 | COc1cccc(-c2nsc(=O)o2)c1 | 52.6%
12 | O=C1N=C2C=CC=CN2CC1O (stereo not given) | 11.5%
13 | CC1(C)N=C(N)N=C(N)N1CCCCc1ccccc1 | -71.8%
14 | CC#Cc1c(C#CC)c(OC)c2c(c1OC)C(=O)c1ccccc1C2=O | -8.2%
15 | COc1ccc(CCN=C(N)CCl)cc1 | 18.9%
16 | S=C(Nc1c2c(nc3ccccc13)CCCC2)Nc1c2c(nc3ccccc13)CCCC2 | -17.9%
17 | CC1(C)CC(=O)C2(C)C(C1O)C2C1C2C(O)C(C)(C)CC(=O)C21C (stereo not given) | 8.2%
18 | CC(=O)c1c2c(cc3c1CC1(C3)Cc3cc4c(c(C(C)=O)c3C1)CCC4)CCC2 | -3.35%
19 | O=C1OC(=O)C2C1C1C=CC2C1(c1ccccc1)c1ccccc1 (stereo not given) | 25.5%
20 | CCC1(C)C(=O)SC(=S)N1C (stereo not given) | -0.7%

Row | Structure (SMILES) | growth inhibition
21 | CCN(CC)c1ccc(N=C2C=C(C(=O)Nc3ccccc3)C(=O)c3ccccc32)cc1 | -3.9%
22 | O=C(CCN1CCCC1)c1ccccc1 | -10.6%
23 | CC(=O)C1CN(C)CCC1=O (stereo not given) | -13.7%
24 | CC1=NNC(=O)C1(C)C | 3.3%
25 | Cc1cc(C)c2c(ccc3ccccc32)n1 | -19.9%
26 | O=C(Oc1cccc2ccccc12)c1cccnc1 | 19.7%
27 | NS(=O)(=O)c1ccc(N=C2C(=O)Nc3ccccc32)cc1 | -23.8%
28 | CCCCCCCCCCCCCC(=O)NCC(=O)NC(CO)C(=O)NC(CO)C(=O)NC(CCCCN)C(=O)NC(CO)C(=O)NC(CCCCN)C(=O)N1CCCC1C(=O)NC(CCCCN)C(=O)NC(CC(=O)O)C(N)=O (stereo not given) (Myristoyl-GSSKSKPKD-NH2; configuration not given here) | 10.3%
29 | CC12CC3(Nc4ccccc4C3(C)O)OC1(C)c1ccccc1N2 (stereo not given) | -6.1%
30 | OCC=C1CCCCCC1 | 12.3%
31 | O=C1NCC/C1=C\c1ccccc1 | -6.65%
32 | COc1ccc(N=NC(=S)NNc2ccc(OC)cc2Oc2ccccc2)c(Oc2ccccc2)c1 | -4.6%
33 | C[C@@H](O)CO | -3.55%
34 | CCOC(=O)C1/C(=C\O)C(=O)c2cc(OC)c(OC)cc2C1c1ccc(OC)c(OC)c1 (stereo not given) | -5.95%
35 | COc1cc(OC)c(NC(=O)Nc2ccc([N+](=O)[O-])cc2OC)cc1Cl | 1.25%
36 | Cc1cccc(CC(N)C(=O)O)c1 (stereo not given) | 4%
37 | NC(N)=Nc1cccc2ccccc12 | -0.45%
38 | O=Cc1[nH]c(=S)[nH]c(=O)c1Cc1cccc(Cl)c1 | 77.5% (active)
39 | C1CCN(CCC2CCNCC2)C1 | -1%
40 | O=C(O)c1cccc2c1cc(Br)c1ccccc12 | 15.8%

Assay: NCI Yeast Anticancer Drug Screen. Data for the mlh1 rad18 strain (AID 175)
Settings: S. cerevisiae mlh1 rad18 strain growth inhibition; at 50.0 µM; active compounds read high
Summary of the method: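 Cells of a genetically altered yeast strain, deficient in DNA damage repair, were treated with compound. Their growth was then compared with that of vehicle-treated cultures to give inhibition.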

Row | Structure (SMILES) | growth inhibition
41 | NS(=O)(=O)c1ccc(NC2=CC(=O)C(=O)c3ccccc32)cc1 | -11.6%
42 | O=[N+]([O-])c1ccccc1C=NC12CC3CC(CC(C3)C1)C2 | 3.45%
43 | c1ccc(SCCP(CCP(c2ccccc2)c2ccccc2)c2ccccc2)cc1 (stereo not given) | 57.1%
44 | CC(=O)CC(=O)NCCCN1CCCCCC1 | -4.35%
45 | CCCCCCCC(=O)OCC1OC(n2cc(F)c(=O)[nH]c2=O)C(NC(=O)OCc2ccccc2)C(O)C1O (stereo not given) | -17.6%
46 | NNC(=O)CSc1ncnc2nc[nH]c12 | -0.5%
47 | Cc1ccc(-c2nc(-c3nccc4ccccc34)oc2-c2ccccc2)cc1 | 5.2%
48 | CCc1nnc(CC)n1N | 38.2%
49 | O=C1CCCC2=C1CC1=C(CCCC1=O)N2c1ccc([N+](=O)[O-])cc1 | -19.3%
50 | CC(=O)Nc1ccc(/C=N\NC(=S)Nc2ccc(F)cc2)cc1 | -18.8%
51 | COc1cccc(-c2nsc(=O)o2)c1 | 32.6%
52 | O=C1N=C2C=CC=CN2CC1O (stereo not given) | 15.3%
53 | CC1(C)N=C(N)N=C(N)N1CCCCc1ccccc1 | -16.6%
54 | CC#Cc1c(C#CC)c(OC)c2c(c1OC)C(=O)c1ccccc1C2=O | -25.1%
55 | COc1ccc(CCN=C(N)CCl)cc1 | -2%
56 | S=C(Nc1c2c(nc3ccccc13)CCCC2)Nc1c2c(nc3ccccc13)CCCC2 | 12%
57 | CC1(C)CC(=O)C2(C)C(C1O)C2C1C2C(O)C(C)(C)CC(=O)C21C (stereo not given) | -16.1%
58 | CC(=O)c1c2c(cc3c1CC1(C3)Cc3cc4c(c(C(C)=O)c3C1)CCC4)CCC2 | -30.6%
59 | O=C1OC(=O)C2C1C1C=CC2C1(c1ccccc1)c1ccccc1 (stereo not given) | 7%
60 | CCC1(C)C(=O)SC(=S)N1C (stereo not given) | 5.6%

Row | Structure (SMILES) | growth inhibition
61 | CCN(CC)c1ccc(N=C2C=C(C(=O)Nc3ccccc3)C(=O)c3ccccc32)cc1 | -21.4%
62 | O=C(CCN1CCCC1)c1ccccc1 | -11.1%
63 | CC(=O)C1CN(C)CCC1=O (stereo not given) | 16.9%
64 | CC1=NNC(=O)C1(C)C | 4.55%
65 | Cc1cc(C)c2c(ccc3ccccc32)n1 | -33.5%
66 | O=C(Oc1cccc2ccccc12)c1cccnc1 | 31.3%
67 | NS(=O)(=O)c1ccc(N=C2C(=O)Nc3ccccc32)cc1 | 4.95%
68 | CCCCCCCCCCCCCC(=O)NCC(=O)NC(CO)C(=O)NC(CO)C(=O)NC(CCCCN)C(=O)NC(CO)C(=O)NC(CCCCN)C(=O)N1CCCC1C(=O)NC(CCCCN)C(=O)NC(CC(=O)O)C(N)=O (stereo not given) (Myristoyl-GSSKSKPKD-NH2; configuration not given here) | 14%
69 | CC12CC3(Nc4ccccc4C3(C)O)OC1(C)c1ccccc1N2 (stereo not given) | 17.5%
70 | OCC=C1CCCCCC1 | 2.95%
71 | O=C1NCC/C1=C\c1ccccc1 | -15.4%
72 | COc1ccc(N=NC(=S)NNc2ccc(OC)cc2Oc2ccccc2)c(Oc2ccccc2)c1 | 3.35%
73 | C[C@@H](O)CO | 13.2%
74 | CCOC(=O)C1/C(=C\O)C(=O)c2cc(OC)c(OC)cc2C1c1ccc(OC)c(OC)c1 (stereo not given) | 21.9%
75 | COc1cc(OC)c(NC(=O)Nc2ccc([N+](=O)[O-])cc2OC)cc1Cl | -7.2%
76 | Cc1cccc(CC(N)C(=O)O)c1 (stereo not given) | -9.8%
77 | NC(N)=Nc1cccc2ccccc12 | -5.15%
78 | O=Cc1[nH]c(=S)[nH]c(=O)c1Cc1cccc(Cl)c1 | 83.2% (active)
79 | C1CCN(CCC2CCNCC2)C1 | 3.8%
80 | O=C(O)c1cccc2c1cc(Br)c1ccccc12 | 24.7%
